TrxR1 inh – blocks rat thioredoxin reductase 1 | O89049 | recombinant rTrxR1, NADPH fluorescence consumption, selenite substrate | Potency, µM (highest dose often 114 µM), usual class: inhibitors | actives 1% (n = 390,000); note: nearly all actives have a fitted effect of over 65% in size
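Rat TrxR1 (90 nM in the dispensed reagent) was pre-reduced with 400 uM NADPH for 5 min at room temperature, then incubated with compound for 15 min. After 400 uM selenite was added, NADPH fluorescence (Ex 340/Em 450 nm) was followed for 8 min.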
Anesthetic bind – binds horse apoferritin like a general anesthetic; apoferritin/1-aminoanthracene competitive binding, fluorescence; Potency, µM (titrated, usually from 77.5 µM), hits mostly inhibitors; actives 0.074% (n = 350,000); note: nearly all actives have a fitted effect of over 20% in size
Target sequence (P02791 2-175 limits assumed): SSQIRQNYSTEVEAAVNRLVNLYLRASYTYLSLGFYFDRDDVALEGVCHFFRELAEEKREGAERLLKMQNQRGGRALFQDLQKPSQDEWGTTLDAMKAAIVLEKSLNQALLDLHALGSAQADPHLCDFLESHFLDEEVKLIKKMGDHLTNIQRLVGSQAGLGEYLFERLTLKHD
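Steps: apoferritin (10 uM) was premixed with half-saturated 1-AMA in PBS, compounds were pin-transferred, plates stood 10 min at room temperature, fluorescence was read at 380/535 nm, and curves were fitted with a Hill equation.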
GALK inhibitor – blocks human galactokinase activity; Purified GALK, Kinase-Glo residual ATP luminescence; Potency, µM (doses to about 57.5 µM), hits mostly inhibitors; actives 0.007% (n = 270,000)
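The enzyme phosphorylates galactose (100 uM) using ATP (35 uM); inhibition is detected as higher residual ATP, quantified by bioluminescence after 1 h reaction at room temperature, pH 8.0.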
TrxR1 substrate – substrates of rat thioredoxin reductase 1; purified TrxR1 substrate turnover, NADPH consumption readout; Potency, µM (top dose mostly 114 µM); actives 0.01% (n = 390,000); AID 588456; note: nearly all actives have a fitted effect of over 50% in size
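Rat TrxR1, dispensed at 90 nM, was prereduced with 400 uM NADPH (final) for 5 min at ~22 deg C, then incubated with compound 15 min before 400 uM selenite. A first-read NADPH fluorescence drop versus no-compound background flagged substrates.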
IDH1 R132H inh – human IDH1 R132H inhibition; IDH1-R132H enzyme, NADPH consumption, diaphorase/resazurin fluorescence; AID 602179; O75874; actives 0.093% (n = 390,000); Potency, µM (top dose mostly 76.6 µM), most hits filed as inhibitors; note: nearly all actives have a fitted effect of over 65% in size
Target sequence (O75874 whole entry R132H, stated change not applied): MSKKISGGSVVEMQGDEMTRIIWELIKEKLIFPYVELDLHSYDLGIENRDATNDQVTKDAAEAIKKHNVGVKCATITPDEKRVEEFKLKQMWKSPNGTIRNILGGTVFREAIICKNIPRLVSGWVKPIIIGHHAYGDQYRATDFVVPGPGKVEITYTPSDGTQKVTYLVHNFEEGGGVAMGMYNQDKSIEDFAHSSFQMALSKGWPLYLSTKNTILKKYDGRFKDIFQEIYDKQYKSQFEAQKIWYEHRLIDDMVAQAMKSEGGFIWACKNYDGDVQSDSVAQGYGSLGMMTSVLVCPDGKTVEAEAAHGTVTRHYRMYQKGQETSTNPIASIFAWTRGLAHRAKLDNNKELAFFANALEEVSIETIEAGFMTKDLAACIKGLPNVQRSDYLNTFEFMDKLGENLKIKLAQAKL
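IDH1-R132H (0.5 ug/mL) preincubated 30 min with compound, then NADPH (0.016 mM) and alpha-KG (2 mM) added; 80 min at RT, pH 7.5. Remaining NADPH coupled via diaphorase/resazurin to fluorescence (540/590 nm); concentration-response curves normalized to no-enzyme control.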
PKM2 act – activators of human pyruvate kinase M2; purified PKM2, Kinase-Glo ATP luminescence, activation; response scale: 0% is enzyme alone, no compound; Potency, µM (series often up to 57.5 µM), most hits filed as activators; actives 0.34% (n = 260,000); note: nearly all actives have a fitted effect of over 55% in size
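hPK-M2, >95% pure; 0.1 mM ADP / 0.5 mM PEP final; imidazole pH7.2 buffer w/ 7 mM MgCl2, 50 mM KCl; 1 h RT; Kinase-Glo lum. Intermediate enzyme activity for dual inhibitor/activator qHTS.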
Large screens that a line does not name were inactive. A selection: hits, their analogues and other compounds. The true share with any hit is near 1.3%. Calls come from the whole dose curve; as a rule, active = well fitted curve in the direction sought with a large enough effect; inconclusive = small, poorly fitted or top-dose-only effect, or another doubt; inactive = no such curve, though single readings can be large; an effect the other way counts as inactive or inconclusive.

COc1ccc(NC(=O)CN(c2ccc([N+](=O)[O-])cc2)S(=O)(=O)c2ccccc2)cc1	none
Oc1ccc2ccccc2c1CNc1cnc2ccccc2c1	TrxR1 inh 11µM (no result: Anesthetic bind)
Cc1cc(C)c(NC(=O)CN2C(=O)CCn3nc(-c4cccn4C)cc32)c(C)c1	none (no result: GALK inhibitor, PKM2 act)
O=c1c(Cc2ccccc2)c(O)nc2n1CCS2	none (no result: GALK inhibitor)
O=C(c1ccc(Cl)cc1)C(CN1CCCCC1)c1ccccc1 (configuration not stated)	TrxR1 inh 25µM (no result: PKM2 act)
CCOC(=O)C1C(=O)C(C(=O)OCC)C(c2cccnc2)NC1c1cccnc1 (configuration not stated)	TrxR1 inh 3.16µM
O=C(COCc1cc(-c2ccc3c(c2)OCO3)on1)Nc1cccc(O)c1	none (no result: GALK inhibitor, PKM2 act)
COc1ccccc1CNc1cc(-c2ccccc2)nc2nncn12	TrxR1 inh 35µM (no result: GALK inhibitor, PKM2 act)
O=[N+]([O-])c1ccc(Sc2ncccn2)c([N+](=O)[O-])c1	TrxR1 inh inconclusive
CCOC(=O)c1cccc(NC(=O)CCc2c(C)nn(-c3ccc(N4CCCC4)nn3)c2C)c1	none (no result: GALK inhibitor, PKM2 act)
O=C(N/N=C\C=C\c1ccc([N+](=O)[O-])o1)c1cccs1	TrxR1 inh 7.9µM (no result: PKM2 act)
O=C(O)c1cc(N2C(=O)C=CC2=O)cc(N2C(=O)C=CC2=O)c1	TrxR1 inh 0.22µM (no result: Anesthetic bind, GALK inhibitor, PKM2 act)
O=C(C1=C(O)C(=O)N(CCN2CCOCC2)C1c1ccc(F)cc1)c1cccs1 (configuration not stated)	none
COC(CN(C(=O)CCl)C(C(=O)NC1CCCCC1)c1ccc(C)cc1)OC (configuration not stated)	TrxR1 inh 40µM
COc1cc(C)c(Cl)cc1S(=O)(=O)NCc1ccco1	none
COc1cc(Br)c(C2CC(=O)Nc3cc4c(cc32)OCCO4)cc1OC (configuration not stated)	none (no result: GALK inhibitor, PKM2 act)
COc1ccc(NC(=O)CC2Sc3ncnn3C2=O)cc1 (configuration not stated)	TrxR1 inh 1.58µM, PKM2 act inconclusive
COc1cc2[nH]c(=S)nc(Nc3ccc(NC(C)=O)cc3)c2cc1OC	TrxR1 inh 10µM
CC(=O)C1=C(O)C(=O)N(CCN2CCOCC2)C1c1ccccc1 (configuration not stated)	TrxR1 inh 50µM
CC(=O)CC1OC(=O)C(Br)=C1NCc1ccccc1 (configuration not stated)	TrxR1 inh 14µM
COc1ccccc1OCC(=O)N/N=C/C=C/c1ccc([N+](=O)[O-])o1	TrxR1 inh 7.1µM
O=[N+]([O-])c1ccc(-[n+]2ccc3ccccc3c2)c([N+](=O)[O-])c1	TrxR1 inh 0.89µM (no result: Anesthetic bind, GALK inhibitor, PKM2 act)
O=C(OCn1ncc(Cl)c(Cl)c1=O)c1ccc(C(F)(F)F)cc1	TrxR1 inh 17.8µM
Cc1ccc(-c2nc(CNC(=O)Nc3ccccc3)c(C)o2)cc1	none (no result: GALK inhibitor, PKM2 act)
O=C(Cc1ccc(S(=O)(=O)N2CCOCC2)s1)Nc1cc(C(F)(F)F)ccc1N1CCCC1	none (no result: Anesthetic bind, GALK inhibitor, PKM2 act)
Cc1cc(N(C)C)cc(C)c1/C=C/c1ccnc2ccccc12	none (no result: Anesthetic bind, GALK inhibitor, IDH1 R132H inh, PKM2 act)
CC(=O)C(Sc1nc(N(C)C)nc(N(C)C)n1)C(=O)Nc1ccccc1 (configuration not stated)	none
Cc1cccc(C2Nc3cccc4cccc(c34)N2)c1	TrxR1 inh inconclusive (no result: PKM2 act)
CCc1nc2sc3ccccc3c(=O)c2c(=O)n1Cc1ccco1	TrxR1 inh 14µM, PKM2 act inconclusive
CCCCC1C(=O)N(c2ccccc2)N(c2ccc(O)cc2)C1=O (configuration not stated)	TrxR1 inh 7.9µM (no result: GALK inhibitor, PKM2 act)
CCCC(=O)NC(Nc1c(C)n(C)n(-c2ccccc2)c1=O)C(Cl)(Cl)Cl (configuration not stated)	none
CCOC(=O)c1c(S(=O)(=O)N2CCCC(C(=O)Nc3cccc(Cl)c3)C2)c(C)n(C)c1C (configuration not stated)	none (no result: GALK inhibitor, PKM2 act)
Cc1ccc(S(=O)(=O)N2CCN(c3nc(-c4cccnc4)nc4ccccc34)CC2)cc1	none (no result: Anesthetic bind, GALK inhibitor, IDH1 R132H inh, PKM2 act)
CS(=O)(=O)N1CCN(c2ccc([N+](=O)[O-])c(NCc3cccnc3)c2)CC1	Anesthetic bind inconclusive, PKM2 act 10µM
CCN1CCN(C(c2cccc(F)c2)c2c(O)cc(C)n(CCOC)c2=O)CC1 (configuration not stated)	TrxR1 inh 11µM (no result: GALK inhibitor, PKM2 act)
CC(=O)c1cccc(NCc2ccccc2-c2nnc(-c3ccccc3)o2)c1	none (no result: GALK inhibitor, PKM2 act)
O=C(CSc1nnc(Cc2cccs2)n1Cc1ccco1)Nc1cccc(Cl)c1	TrxR1 inh 25µM
O=C1Nc2ccc(S(=O)(=O)NCc3ccco3)c3cccc1c23	TrxR1 inh 45µM (no result: Anesthetic bind, GALK inhibitor, PKM2 act)
O=C(NC(=S)NNS(=O)(=O)c1ccccc1)c1cccnc1	TrxR1 inh 25.1µM
CSc1ccc(CCNC(=O)CCn2c(=O)c3cccn3c3ccc(F)cc32)cc1	none (no result: GALK inhibitor, PKM2 act)
O=c1c2ccccc2sc2nc(C3CCCCC3)n(Cc3ccco3)c(=O)c12	none
CS(=O)(=O)N1CCN(c2ccc([N+](=O)[O-])cc2F)CC1	none
Cc1ccccc1NC(=O)c1ccccc1OCC(=O)Nc1ccc(Br)cc1	none (no result: Anesthetic bind, GALK inhibitor, IDH1 R132H inh, PKM2 act)
O=c1c2ccccc2nc2n1CCCS2	none
O=c1c2cc(N3CCOCC3)ccc2[nH]c(=S)n1Cc1cccc(Cl)c1	none
CCOc1ccccc1CNC(=O)Cn1c(-c2ccccc2)cc(C(C)=O)c1C	none (no result: GALK inhibitor, PKM2 act)
N#Cc1ccccc1NC(=S)NC(=O)c1cccnc1	TrxR1 inh 3.55µM
Cn1ccc(=S)c2ccccc21	TrxR1 inh 22µM
O=C(CBr)c1ccc(Oc2ccc(C(=O)C[n+]3cccc(Br)c3)cc2)cc1	none (no result: Anesthetic bind, GALK inhibitor, IDH1 R132H inh, PKM2 act)
Cc1ccc(-c2nc3c(c(=O)[nH]c(=O)n3Cc3ccccc3)n2C)o1	TrxR1 inh 32µM, PKM2 act inconclusive
CC(=O)N1N=C(c2c(-c3ccccc3)c3cc(Br)ccc3[nH]c2=O)CC1c1ccco1 (configuration not stated)	TrxR1 inh 50µM
CC(C)(C)N(Cc1ccc2c(c1)OCO2)C(=O)/C=C\S(=O)c1ccccc1 (configuration not stated)	TrxR1 inh 79µM (no result: Anesthetic bind, GALK inhibitor, PKM2 act)
Cc1ccc(C(c2c(O)nc3n(c2=O)CCS3)c2c(O)nc3n(c2=O)CCS3)cc1	TrxR1 inh 2.8µM
O=C1NC(=Nc2ccccc2)S/C1=C\C=C\c1ccco1	TrxR1 inh 79.4µM

High-throughput results: PubChem BioAssay, National Center for Advancing Translational Sciences (NCATS)
